In all, about 5,500 compounds went through this assay and about 2,000 (36%) were called active. Inconclusive results (about 18%) are left out. No stated cut-off is given here; in the data, active means normalized growth mostly below about 0.91 (no sharp cut-off); inconclusive means no clear call, values can overlap the other calls; inactive means mostly above about 0.92. The list shows a part of the results.
Assay: chemical genetic growth profiling, strain panel (AID 1159580);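 further: tested at 20 µM; growth read once vehicle control cultures reached saturation at 30 °C; 1 = growth at the plate median or of vehicle wells; lower values mean less growth of the strain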
Details: growth OD

Measured: normalized growth

CCOC(=O)OC(C)OC(=O)C1N2C(=O)C(NC(=O)[C@H](N)c3ccccc3)C2SC1(C)C (stereo not given in full)
inactive: S. cerevisiae deletion strains, locus YJR075W, strain HOC1, hits give low values 0.966 | S. cerevisiae deletion strains, locus YKL009W, strain mrt4, hits give low values 0.946 | S. cerevisiae deletion strains, locus YKL068W, hits give low values 0.98 | S. cerevisiae deletion strains, locus YKL085W, strain MDH1 (second series), hits give low values 0.989 | S. cerevisiae deletion strains, locus YKL085W, strain MDH1, hits give low values 0.989 | S. cerevisiae deletion strains, locus YKL160W, strain elf1, hits give low values 0.966 | S. cerevisiae deletion strains, locus YKL190W, strain CNB1, hits give low values 0.975 | S. cerevisiae deletion strains, locus YKR001C, strain vps1, hits give low values 0.98 | S. cerevisiae deletion strains, locus YKR026C, strain gcn3, hits give low values 1.01 | S. cerevisiae deletion strains, locus YKR091W, strain srl3, hits give low values 0.977 | S. cerevisiae deletion strains, locus YLL001W, strain dnm1, hits give low values 0.96 | S. cerevisiae deletion strains, locus YLL026W, hits give low values 0.998 | S. cerevisiae deletion strains, locus YLL041C, strain sdh2, hits give low values 0.983 | S. cerevisiae deletion strains, locus YLR027C, strain aat2, hits give low values 0.984 | S. cerevisiae deletion strains, locus YLR039C, strain RIC1, hits give low values 0.991 | S. cerevisiae deletion strains, locus YLR058C, strain SHM2, hits give low values 0.963 | S. cerevisiae deletion strains, locus YLR102C, strain apc9, hits give low values 0.987 | S. cerevisiae deletion strains, locus YLR113W, strain HOG1, hits give low values 0.966 | S. cerevisiae deletion strains, locus YLR221C, strain rsa3, hits give low values 0.999 | S. cerevisiae deletion strains, locus YLR258W, strain gsy2, hits give low values 1 | S. cerevisiae deletion strains, locus YLR262C, strain YPT6 (second series), hits give low values 0.982 | S. cerevisiae deletion strains, locus YLR262C, strain YPT6, hits give low values 0.964 | S. cerevisiae deletion strains, locus YLR268W, strain sec22, hits give low values 0.988 | S. cerevisiae deletion strains, locus YLR320W, strain mms22, hits give low values 0.96 | S. cerevisiae deletion strains, locus YLR330W, strain CHS5, hits give low values 0.992 | S. cerevisiae deletion strains, locus YLR342W, strain FKS1 (second series), hits give low values 1.11 | S. cerevisiae deletion strains, locus YLR342W, strain FKS1, hits give low values 0.976 | S. cerevisiae deletion strains, locus YLR357W, strain rsc2, hits give low values 0.961 | S. cerevisiae deletion strains, locus YLR370C, strain arc18, hits give low values 0.982 | S. cerevisiae deletion strains, locus YLR371W, strain rom2, hits give low values 0.999 | S. cerevisiae deletion strains, locus YLR384C, strain iki3, hits give low values 0.974 | S. cerevisiae deletion strains, locus YLR418C, strain cdc73, hits give low values 0.978 | S. cerevisiae deletion strains, locus YML016C, strain PPZ1, hits give low values 0.986 | S. cerevisiae deletion strains, locus YML032C, strain rad52, hits give low values 0.962 | S. cerevisiae deletion strains, locus YML120C, strain ndi1, hits give low values 0.974 | S. cerevisiae deletion strains, locus YML124C, strain tub3, hits give low values 0.987 | S. cerevisiae deletion strains, locus YMR058W, strain fet3, hits give low values 0.977 | S. cerevisiae deletion strains, locus YMR078C, strain ctf18, hits give low values 0.994 | S. cerevisiae deletion strains, locus YMR125W, strain sto1, hits give low values 0.99 | S. cerevisiae deletion strains, locus YMR129W, hits give low values 0.992 | S. cerevisiae deletion strains, locus YMR205C, strain PFK2, hits give low values 0.966 | S. cerevisiae deletion strains, locus YMR223W, strain ubp8, hits give low values 0.986 | S. cerevisiae deletion strains, locus YMR231W, strain pep5, hits give low values 0.998 | S. cerevisiae deletion strains, locus YMR263W, strain SAP30, hits give low values 0.967 | S. cerevisiae deletion strains, locus YMR307W, strain GAS1, hits give low values 1.04 | S. cerevisiae deletion strains, locus YNL067W, strain RPL9B, hits give low values 0.945 | S. cerevisiae deletion strains, locus YNL071W, strain lat1, hits give low values 0.998 | S. cerevisiae deletion strains, locus YNL153C, strain GIM3, hits give low values 0.932 | S. cerevisiae deletion strains, locus YNL183C, strain NPR1, hits give low values 0.947 | S. cerevisiae deletion strains, locus YNL209W, strain ssb2, hits give low values 0.989 | S. cerevisiae deletion strains, locus YNL233W, strain BNI4, hits give low values 0.97 | S. cerevisiae deletion strains, locus YNL248C, strain rpa49, hits give low values 0.985 | S. cerevisiae deletion strains, locus YNL250W, strain rad50, hits give low values 0.968 | S. cerevisiae deletion strains, locus YNL271C, strain bni1, hits give low values 0.986 | S. cerevisiae deletion strains, locus YNL298W, strain CLA4, hits give low values 0.982 | S. cerevisiae deletion strains, locus YNL307C, strain MCK1, hits give low values 0.995 | S. cerevisiae deletion strains, locus YNL322C, strain KRE1 (second series), hits give low values 0.968 | S. cerevisiae deletion strains, locus YNL322C, strain KRE1, hits give low values 0.985 | S. cerevisiae deletion strains, locus YNR049C, strain mso1, hits give low values 0.976 | S. cerevisiae deletion strains, locus YNR052C, strain pop2, hits give low values 0.987 | S. cerevisiae deletion strains, locus YOL006C, strain TOP1, hits give low values 0.825 | S. cerevisiae deletion strains, locus YOL012C, strain htz1 0.766 | S. cerevisiae deletion strains, locus YOL147C, strain pex11, hits give low values 0.993 | S. cerevisiae deletion strains, locus YOR001W, strain rrp6, hits give low values 1.01 | S. cerevisiae deletion strains, locus YOR061W, strain CKA2, hits give low values 0.949 | S. cerevisiae deletion strains, locus YOR069W, strain VPS5, hits give low values 0.992 | S. cerevisiae deletion strains, locus YOR070C, strain gyp1, hits give low values 0.993 | S. cerevisiae deletion strains, locus YOR080W, strain dia2, hits give low values 0.975 | S. cerevisiae deletion strains, locus YOR083W, strain WHI5, hits give low values 0.967 | S. cerevisiae deletion strains, locus YOR106W, strain vam3, hits give low values 0.952 | S. cerevisiae deletion strains, locus YOR136W, strain idh2, hits give low values 0.974 | S. cerevisiae deletion strains, locus YOR144C, strain elg1, hits give low values 0.987 | S. cerevisiae deletion strains, locus YOR184W, strain ser1, hits give low values 0.985 | S. cerevisiae deletion strains, locus YOR231W, strain MKK1, hits give low values 0.978 | S. cerevisiae deletion strains, locus YOR265W, strain rbl2, hits give low values 0.993 | S. cerevisiae deletion strains, locus YOR270C, strain vph1, hits give low values 0.92 | S. cerevisiae deletion strains, locus YOR290C, strain snf2, hits give low values 0.985 | S. cerevisiae deletion strains, locus YOR316C, strain cot1, hits give low values 0.976 | S. cerevisiae deletion strains, locus YPL051W, strain arl3, hits give low values 0.99 | S. cerevisiae deletion strains, locus YPL055C, strain LGE1, hits give low values 0.881 | S. cerevisiae deletion strains, locus YPL078C, strain atp4, hits give low values 0.971 | S. cerevisiae deletion strains, locus YPL106C, strain sse1, hits give low values 0.955 | S. cerevisiae deletion strains, locus YPL240C, strain hsp82, hits give low values 1 | S. cerevisiae deletion strains, locus YPL256C, strain CLN2, hits give low values 0.978 | S. cerevisiae deletion strains, locus YPR119W, strain clb2, hits give low values 0.983 | S. cerevisiae deletion strains, locus YPR141C, strain kar3, hits give low values 0.978 | S. cerevisiae deletion strains, locus YPR163C, strain tif3, hits give low values 0.984 | S. cerevisiae deletion strains, locus YPR167C, strain met16, hits give low values 0.996 | S. cerevisiae deletion strains, strain wtn01, hits give low values 0.992 | S. cerevisiae strains, strain wild type, hits give low values 0.98
